Measurements from PubChem BioAssay (Tox21).
Inconclusive results are not listed. The source made the active and inactive calls. Unless noted, the call rests on the fitted dose curve; in most records, active means well fitted curve in the direction sought with a large enough effect in the repeat runs; inconclusive means weak or mixed curves; inactive means no such curve, though single readings can be large; an effect the other way counts as inactive or inconclusive.

Experiments:
[1] = qHTS assay to identify small molecule antagonists of the glucocorticoid receptor (GR) signaling pathway - cell viability counter screen (AID 720693); further: nearly all actives have a fitted effect of over 55% in size
[2] = qHTS assay for identifying genotoxic compounds that show differential cytotoxicity against isogenic chicken DT40 cell lines with known DNA damage response pathways - Rev3 mutant cell line (AID 743014); further: nearly all actives have a fitted effect of over 55% in size; further: potency means the concentration at half of the fitted maximal effect
[3] = qHTS assay for identifying genotoxic compounds that show differential cytotoxicity against isogenic chicken DT40 cell lines with known DNA damage response pathways - Rad54/Ku70 mutant cell line (AID 743015); further: nearly all actives have a fitted effect of over 60% in size; further: potency means the concentration at half of the fitted maximal effect
[4] = qHTS assay to identify small molecule antagonists of the androgen receptor (AR) signaling pathway - cell viability counter screen (AID 743033; further: nearly all actives have a fitted effect of over 45% in size)
[5] = qHTS assay to identify small molecule antagonists of the androgen receptor (AR) signaling pathway using the MDA cell line - cell viability counter screen (AID 743041; further: nearly all actives have a fitted effect of over 45% in size)
How it was run: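 Same-well cytotoxicity was assessed by CellTiter-Fluor in MDA-kb2 AR-luc cells after 16 h of compound treatment under R1881 agonism.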

[6] = qHTS assay to identify small molecule antagonists of the thyroid receptor (TR) signaling pathway - cell viability counter screen (AID 743064); further: nearly all actives have a fitted effect of over 50% in size; further: potency means the concentration at half of the fitted maximal effect
How it was run: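 Same-well viability check: GH3.TRE-Luc cells stimulated with 1 nM T3 alongside test compound for 23.5 h, followed by CellTiter-Fluor fluorescence.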

[7] = qHTS assay to identify small molecule antagonists of the thyroid receptor (TR) signaling pathway (AID 743065); further: nearly all actives have a fitted effect of over 55% in size; further: potency means the concentration at half of the fitted maximal effect
How it was run: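 GH3.TRE-Luc rat pituitary cells (two TREs driving luciferase) were dosed with compound, then stimulated with 1 nM T3 (final) for 23.5 h at 37 C. ONE-Glo luminescence was the read-out, with CellTiter-Fluor fluorescence as the cytotoxicity counter-screen.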

[8] = test system: thyroid hormone receptor (rat, GH3 cells); experiment: qHTS assay to identify small molecule agonists of the thyroid receptor (TR) signaling pathway (AID 743066; calls by dose curve)
[9] = target: Estrogen receptor (Homo sapiens) (UniProt P03372); experiment: qHTS assay to identify small molecule antagonists of the estrogen receptor alpha (ER-alpha) signaling pathway (AID 743069; active means well fitted curve in the direction sought with a large enough effect in the signal ratio in the repeat runs, not every such curve was filed as active; the % refers to the signal ratio)
How it was run: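 Reporter cells (ER-alpha-bla, HEK293 background) are conditioned overnight in stripped-serum medium (2% charcoal-stripped FBS). Compound and 17beta-estradiol exposure runs 18 hr at 37C, 5% CO2.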

[10] = qHTS assay to identify small molecule antagonists of the estrogen receptor alpha (ER-alpha) signaling pathway - cell viability counter screen (AID 743074; calls by dose curve;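 further: HEK293 cells carrying ER-alpha-UAS-bla reporter stimulated with 17beta-estradiol; nearly all actives have a fitted effect of over 45% in size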)
[11] = target: Estrogen receptor (Homo sapiens) (UniProt P03372); experiment: qHTS assay to identify small molecule agonists of the estrogen receptor alpha (ER-alpha) signaling pathway (AID 743075; calls by dose curve;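 further: HEK293 GripTite cells with ER-alpha and UAS-driven beta-lactamase reporter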)
[12] = target: Estrogen receptor (Homo sapiens) (UniProt P03372); experiment: qHTS assay to identify small molecule agonists of the estrogen receptor alpha (ER-alpha) signaling pathway using the BG1 cell line (AID 743079); further: nearly all actives have a fitted effect of over 20% in size; further: potency means the concentration at half of the fitted maximal effect
[13] = qHTS assay to identify small molecule antagonists of the estrogen receptor alpha (ER-alpha) signaling pathway using the BG1 cell line (AID 743080; calls by dose curve;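 further: BG1 cells stimulated with 17beta-estradiol alongside compound; series mostly up to about 70 µM; nearly all actives have a fitted effect of over 25% in size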)
How it was run: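 Readout is ONE-Glo luminescence, taken 30 min at room temperature after reagent addition, preceded by a CellTiter-Fluor viability read; BG1-Luc-4E2 cells had received compound and 17beta-estradiol for 21.5 h at 37 C.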

[14] = qHTS assay to identify small molecule antagonists of the estrogen receptor alpha (ER-alpha) signaling pathway using the BG1 cell line - cell viability counter screen (AID 743081);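 further: compound given together with 17beta-estradiol as the ER stimulus; series mostly up to about 70 µM; nearly all actives have a fitted effect of over 45% in size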
Aromatase (Homo sapiens) = Aromatase (Homo sapiens) (UniProt P11511); experiment: qHTS assay to identify aromatase inhibitors (AID 743083); further: series mostly up to about 70 µM; nearly all actives have a fitted effect of over 55% in size
[15] = qHTS assay for identifying genotoxic compounds that show differential cytotoxicity against isogenic chicken DT40 cell lines with known DNA damage response pathways - wild type cell line (AID 743012); further: nearly all actives have a fitted effect of over 60% in size; further: potency means the concentration at half of the fitted maximal effect
How it was run: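 Wild-type DT40 cells (300/well) exposed to compounds for 40 hours at 37 C/5% CO2. Viability read by CellTiter-Glo luminescence after 30 min at room temperature.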

[16] = target: Androgen receptor (Homo sapiens) (UniProt P10275); experiment: qHTS assay to identify small molecule antagonists of the androgen receptor (AR) signaling pathway (AID 743035; active means well fitted inhibition curve with a large enough effect in the signal ratio in the repeat runs, not every such curve was filed as active; the % refers to the signal ratio)
How it was run: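 HEK293 cells stably carrying UAS-beta-lactamase reporter, 2,000/well, given compounds plus R1881 agonist and incubated 16 h at 37C. LiveBLAzer B/G FRET substrate then added for 2 h at room temperature before fluorescence reading.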

[17] = target: Androgen receptor (Homo sapiens) (UniProt P10275); experiment: qHTS assay to identify small molecule agonists of the androgen receptor (AR) signaling pathway (AID 743036; active means well fitted activation curve with a large enough effect in the signal ratio in the repeat runs, with a control signal flat, not every such curve was filed as active; the % refers to the signal ratio)
How it was run: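 Agonist activity was scored by beta-lactamase reporter fluorescence in stably transfected HEK293 cells exposed to compounds for 16 h at 37C and 5% CO2. Substrate loading took 2 h at room temperature.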

[18] = target: Androgen receptor (Homo sapiens) (UniProt P10275); experiment: qHTS assay to identify small molecule agonists of the androgen receptor (AR) signaling pathway using the MDA cell line (AID 743040; further: nearly all actives have a fitted effect of over 20% in size)
How it was run: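 Human breast carcinoma MDA-kb2 reporter cells (MMTV-luc, AR/GR elements) were treated for 16 h at 37C in 0% CO2 following a 5 h settling period. Signal was quantified by ONE-Glo luminescence.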

[19] = target: Androgen receptor (Homo sapiens) (UniProt P10275); experiment: qHTS assay to identify small molecule antagonists of the androgen receptor (AR) signaling pathway using the MDA cell line (AID 743042; further: nearly all actives have a fitted effect of over 55% in size)
How it was run: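 MDA-kb2 breast carcinoma cells carrying MMTV-luciferase (AR/GR responsive) were co-treated with compounds and the agonist R1881 for 16 h at 37C. Inhibition read as ONE-Glo luminescence; CellTiter-Fluor fluorescence measured in parallel for cytotoxicity.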

Measured: Potency

Sequence of Androgen receptor (Homo sapiens) (P10275 whole entry, looked up): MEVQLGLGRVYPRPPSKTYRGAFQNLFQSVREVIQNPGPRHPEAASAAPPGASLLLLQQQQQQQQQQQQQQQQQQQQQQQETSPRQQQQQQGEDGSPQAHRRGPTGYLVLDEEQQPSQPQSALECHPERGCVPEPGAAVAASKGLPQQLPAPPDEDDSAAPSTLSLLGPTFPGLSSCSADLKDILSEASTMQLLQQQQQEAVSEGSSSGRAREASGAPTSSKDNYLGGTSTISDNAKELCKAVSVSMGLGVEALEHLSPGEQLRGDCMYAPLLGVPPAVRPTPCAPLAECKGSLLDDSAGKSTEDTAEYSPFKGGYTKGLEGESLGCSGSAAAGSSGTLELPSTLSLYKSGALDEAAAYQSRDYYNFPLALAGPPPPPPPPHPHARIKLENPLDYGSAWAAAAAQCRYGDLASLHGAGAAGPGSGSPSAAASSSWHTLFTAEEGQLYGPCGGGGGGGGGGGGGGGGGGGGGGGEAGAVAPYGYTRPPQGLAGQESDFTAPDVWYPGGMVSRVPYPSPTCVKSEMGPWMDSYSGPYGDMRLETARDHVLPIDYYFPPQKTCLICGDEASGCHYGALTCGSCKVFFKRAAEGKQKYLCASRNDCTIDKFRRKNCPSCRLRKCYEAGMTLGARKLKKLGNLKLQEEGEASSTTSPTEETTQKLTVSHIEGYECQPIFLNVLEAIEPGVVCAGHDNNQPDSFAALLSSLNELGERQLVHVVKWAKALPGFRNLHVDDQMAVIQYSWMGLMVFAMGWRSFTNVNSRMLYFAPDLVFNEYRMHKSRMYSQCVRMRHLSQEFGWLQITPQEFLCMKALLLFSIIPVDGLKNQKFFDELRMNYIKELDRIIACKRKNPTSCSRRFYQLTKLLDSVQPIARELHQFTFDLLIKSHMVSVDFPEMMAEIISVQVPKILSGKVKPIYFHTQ
Sequence of Estrogen receptor (Homo sapiens) (P03372 whole entry, looked up): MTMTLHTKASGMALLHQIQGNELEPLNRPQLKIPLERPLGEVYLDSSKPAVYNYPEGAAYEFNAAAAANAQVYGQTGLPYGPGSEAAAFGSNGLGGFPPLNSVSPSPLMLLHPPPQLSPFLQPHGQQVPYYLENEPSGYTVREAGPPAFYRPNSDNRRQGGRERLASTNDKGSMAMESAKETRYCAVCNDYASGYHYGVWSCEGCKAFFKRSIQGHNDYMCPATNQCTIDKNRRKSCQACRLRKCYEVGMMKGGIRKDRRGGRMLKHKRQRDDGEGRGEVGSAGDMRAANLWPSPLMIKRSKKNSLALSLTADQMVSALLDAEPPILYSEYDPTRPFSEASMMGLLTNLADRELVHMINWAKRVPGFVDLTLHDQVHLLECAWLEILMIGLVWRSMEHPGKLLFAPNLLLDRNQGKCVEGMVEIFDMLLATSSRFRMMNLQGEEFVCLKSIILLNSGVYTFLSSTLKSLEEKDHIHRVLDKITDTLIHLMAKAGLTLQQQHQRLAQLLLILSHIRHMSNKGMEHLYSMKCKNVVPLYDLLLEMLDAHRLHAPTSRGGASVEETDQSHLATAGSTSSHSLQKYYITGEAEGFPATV
Sequence of Aromatase (Homo sapiens) (P11511 whole entry, looked up): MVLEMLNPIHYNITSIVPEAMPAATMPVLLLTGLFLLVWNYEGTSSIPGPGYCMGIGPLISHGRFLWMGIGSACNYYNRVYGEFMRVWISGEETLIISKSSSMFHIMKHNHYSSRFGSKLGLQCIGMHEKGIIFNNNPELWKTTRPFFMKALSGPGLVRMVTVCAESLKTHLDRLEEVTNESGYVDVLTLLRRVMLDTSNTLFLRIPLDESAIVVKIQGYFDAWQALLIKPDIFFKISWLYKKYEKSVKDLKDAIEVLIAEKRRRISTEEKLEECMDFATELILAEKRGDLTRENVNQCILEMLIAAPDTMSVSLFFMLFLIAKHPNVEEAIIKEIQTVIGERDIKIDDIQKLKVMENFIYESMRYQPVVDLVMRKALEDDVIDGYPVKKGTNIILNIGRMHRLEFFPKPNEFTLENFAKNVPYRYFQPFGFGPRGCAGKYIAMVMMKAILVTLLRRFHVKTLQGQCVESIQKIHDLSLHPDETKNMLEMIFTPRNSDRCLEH

C=CCS(=O)(=O)O
not listed: [15] | [16] | [17] | [18] | [19]
inactive: all other assays above

CCCCCCOC(=O)CCCCC(=O)OCCCCCC
not listed: [2] | [6] | [16] | [17] | [18] | [19]
inactive: all other assays above

O=C1CCCC(=O)C1
inactive: [1] | [2] | [3] | [4] | [5] | [6] | [7] | [8] | [10] | [14] | Aromatase (Homo sapiens)

CC(C)(O)C(=O)c1ccccc1
not listed: [6] | [7] | [15]
inactive: all other assays above

C1CN(CCOCCN2CCOCC2)CCO1
not listed: [15] | [16] | [17] | [18] | [19]
inactive: all other assays above

CCCCCCCCCCCC
inactive: [1] | [15] | [2] | [4] | [5] | [7] | [8] | [13] | [14] | Aromatase (Homo sapiens)

OC[C@]1(O)OC[C@@H](O)[C@H](O)[C@@H]1O
inactive: [1] | [2] | [3] | [4] | [5] | [6] | [7] | [8] | [10] | [14] | Aromatase (Homo sapiens)

CC(C)NC(=O)NC(C)C
not listed: [15]
inactive: all other assays above

COC(=O)[C@@H](N)Cc1ccc(O)c(O)c1
inactive: [1] | [4] | [17] | [18] | [5] | [19] | [8] | [10] | Aromatase (Homo sapiens)
active: [15] 29.8 µM | [3] 33.5 µM | [6] 21.1 µM | [7] 23.7 µM

CCCCC(CC)COC(=O)c1ccccc1O (centres undefined)
active: [12] 16.8 µM
not listed: [15] | [16] | [17] | [18] | [19]
inactive: all other assays above

CN(C)CCCNCCCN(C)C
not listed: [15] | [16] | [17] | [18] | [19]
inactive: all other assays above

Brc1c(NC2=NCCN2)ccc2nccnc12
inactive: [1] | [15] | [2] | [5] | [6] | [7] | [8] | [10] | [14] | Aromatase (Homo sapiens)

Cc1cccn2c(=O)c(-c3nnn[nH]3)cnc12
not listed: [2] | [6] | [7] | [8] | [16] | [17] | [18] | [19]
inactive: all other assays above

NC(=O)c1ccc(N)cc1
not listed: [10] | [12] | [15] | [16] | [17] | [18] | [19]
inactive: all other assays above

CC1(C)CO[C@@H](CC(=O)O)CN1
not listed: [15] | [16] | [17] | [18] | [19]
inactive: all other assays above

CCOC(=O)[C@H](CCc1ccccc1)N[C@@H](C)C(=O)N1[C@H](C(=O)O)C[C@@H]2CCC[C@@H]21
not listed: [2] | [16] | [17] | [18] | [19]
inactive: all other assays above

CC(=O)OC/C=C(\C)CC/C=C(\C)CCC=C(C)C
active: [2] 61.1 µM | [3] 61.1 µM
not listed: [13] | [15] | [16] | [17] | [18] | [19]
inactive: all other assays above

Cc1ccc(=O)n(-c2ccccc2)c1
not listed: [2] | [7] | [8] | [12] | [16] | [17] | [18] | [19]
inactive: all other assays above

COc1nc(N)nc2c1ncn2[C@@H]1O[C@H](CO)[C@@H](O)[C@@H]1O
inactive: [1] | [15] | [3] | [5] | [8] | [10] | [14] | Aromatase (Homo sapiens)
